G9a block: qHTS Assay for Inhibitors of Histone Lysine Methyltransferase G9a | Histone-lysine N-methyltransferase EHMT2 (Homo sapiens), Q96KQ7 | actives 8.8% (n = 350,000) | Potency, µM (series often up to 102 µM), actives largely listed as inhibitors | G9a H3K9 monomethylation, AlphaScreen, 2 h | AID 504332, 2011; note: nearly all actives have a fitted effect of over 75% in size
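Compounds were preincubated with 20 nM G9a for 15 min, after which biotinylated H3K9 peptide (500 nM) and SAM (20 uM) started a 2 h room-temperature reaction. Monomethylated product was quantified by antibody-based AlphaScreen chemiluminescence.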
VDR inhibitor: Inhibitors of the vitamin D receptor (VDR): qHTS; Vitamin D3 receptor (Homo sapiens), P11473; VDR-SRC2-3 peptide fluorescence polarization, 2 h; Potency, µM, actives largely listed as inhibitors; actives 0.93% (n = 400,000); AID 504847, 2011
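Reagent solutions, kept cold and dark, are dispensed first; compounds are then pinned in at 23 nl, plates briefly spun, and incubated 2 h at ambient temperature. Inhibition of VDR–SRC2-3 peptide binding is read by fluorescence polarization.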
JMJD2A Tudor: qHTS Assay for Inhibitors of JMJD2A-Tudor Domain. AlphaScreen JMJD2A-Tudor / H3K4me3 peptide binding. Potency, µM (top dose mostly 114 µM), most hits filed as inhibitors. Lysine-specific demethylase 4A (Homo sapiens), O75164. actives 4.4% (n = 390,000); note: nearly all actives have a fitted effect of over 50% in size
HP1b binding inh: HTS for Inhibitors of HP1-beta Chromodomain Interactions with Methylated Histone Tails; AID 540317, 2011; Chromobox protein homolog 1 (Homo sapiens), P83916; actives 0.56% (n = 390,000); AlphaScreen HP1-beta / biotin-H3K9me3 peptide binding; Potency, µM (highest dose often 114 µM), actives largely listed as inhibitors; note: nearly all actives have a fitted effect of over 70% in size
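HP1-beta protein (50 nM final) preincubated 30 min at room temperature with biotinylated H3(1-18)K9me3 peptide (50 nM) in PBS pH 7.4, 0.01% Tween-20, then compound added for 30 min. AlphaScreen streptavidin donor/nickel chelate acceptor beads (10 ug/mL final), 30 min dark, luminescence read.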
BAZ2B inh: qHTS Assay for Inhibitors of BAZ2B; AlphaScreen BAZ2B-H3K14Ac peptide displacement; Potency, µM (top dose mostly 114 µM), usual class: inhibitors; actives 4.4% (n = 360,000); note: nearly all actives have a fitted effect of over 60% in size
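In this displacement format the biotinylated H3(5-23) peptide acetylated at Lys14 serves as ligand at 50 nM, with BAZ2B at 50 nM in PBS pH 7.4 containing 0.01% Tween-20. Donor and acceptor beads are 10 ug/mL final.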
PLK1 PBD inh: qHTS for Inhibitors of PLK1-PDB (polo-like kinase 1 - polo-box domain): Primary Screen; Serine/threonine-protein kinase PLK1 (Homo sapiens), P53350; Plk1 PBD binding of FITC phosphopeptide, fluorescence polarization; Potency, µM, actives largely listed as inhibitors; actives 2.8% (n = 360,000); note: series mostly up to about 57 µM; nearly all actives have a fitted effect of over 65% in size
Target sequence (P53350 whole entry, looked up, the tested form may be a part): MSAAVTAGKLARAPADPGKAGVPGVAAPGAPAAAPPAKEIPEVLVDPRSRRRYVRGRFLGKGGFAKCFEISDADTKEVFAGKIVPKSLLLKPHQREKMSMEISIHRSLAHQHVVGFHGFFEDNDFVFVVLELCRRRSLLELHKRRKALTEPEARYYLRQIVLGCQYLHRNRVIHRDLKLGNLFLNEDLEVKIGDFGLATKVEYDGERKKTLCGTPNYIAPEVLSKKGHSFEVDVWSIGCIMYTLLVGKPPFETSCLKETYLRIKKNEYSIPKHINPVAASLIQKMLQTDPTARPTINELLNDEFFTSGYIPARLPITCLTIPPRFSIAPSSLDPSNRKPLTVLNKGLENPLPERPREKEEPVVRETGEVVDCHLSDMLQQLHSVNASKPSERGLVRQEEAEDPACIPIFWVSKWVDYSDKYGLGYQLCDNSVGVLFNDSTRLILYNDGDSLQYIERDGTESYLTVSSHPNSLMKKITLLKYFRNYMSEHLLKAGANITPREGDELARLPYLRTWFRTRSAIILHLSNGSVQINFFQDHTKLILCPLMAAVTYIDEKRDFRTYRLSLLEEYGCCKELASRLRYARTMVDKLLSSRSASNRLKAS
Of the large screens only hits and unclear results are named; the others gave an inactive call; ! = a repeat was not active. Shown are actives, neighbours in structure and some others; about 11% of the full set was active somewhere. Calls come from the whole dose curve; as a rule, active = well fitted curve in the direction sought with a large enough effect; inconclusive = small, poorly fitted or top-dose-only effect, or another doubt; inactive = no such curve, though single readings can be large; an effect the other way counts as inactive or inconclusive.

COC(=O)COc1ccc2c(=O)c(Oc3ccccc3)c(C)oc2c1	G9a block inconclusive
Fc1cccc(Cc2noc(CN3CCCCC3c3ccccn3)n2)c1 (stereo not drawn)	PLK1 PBD inh inconclusive (no result: G9a block)
Cc1ccc(Cl)c(NC(=O)CSc2n[nH]c(=O)n2C2CC2)c1Cl	G9a block inconclusive
C#CC(C)(C)NS(=O)(=O)c1cc(-c2nnc(Nc3ccc(C)cc3)c3ccccc23)ccc1C	none (no result: PLK1 PBD inh)
Cc1cc(C)cc(-n2c3nc4ccccc4nc3c3c(=O)n(Cc4ccco4)cnc32)c1	G9a block inconclusive, BAZ2B inh 50µM
CC(C)C(NC(=O)c1ccc(Cl)cc1)C(=O)NC1=NCCS1 (stereo not drawn)	G9a block inconclusive
COC(=O)C1Cc2c([nH]c3ccccc23)CN1C(C)=O (stereo not drawn)	G9a block 50.1µM
COc1ccc(N(CC(=O)N2CCCCCC2)S(C)(=O)=O)cc1Cl	none (no result: G9a block)
CC1C(=O)N(C)C(=O)c2nc[nH]c21 (stereo not drawn)	none (no result: JMJD2A Tudor, HP1b binding inh, BAZ2B inh, PLK1 PBD inh)
COC(=O)CNC(=O)CSc1nnc(C)c(=O)[nH]1	none
COc1ccc(-n2c(=O)c(-c3cccs3)nc3cnc(N(C)C)nc32)cc1	none (no result: JMJD2A Tudor, HP1b binding inh, BAZ2B inh, PLK1 PBD inh)
c1ccc(-n2c(Cc3cn4ccsc4n3)nnc2N2CCOCC2)cc1	G9a block inconclusive, JMJD2A Tudor 50.1µM, BAZ2B inh inconclusive
Cc1occc(=O)c1OC(=O)Nc1ccccc1	G9a block inconclusive, JMJD2A Tudor 20µM, BAZ2B inh inconclusive
COc1ccccc1NC(=O)CSC1=Nc2ccccc2N=C(c2ccc(F)cc2)C1	BAZ2B inh inconclusive (no result: PLK1 PBD inh)
COc1cccc(-n2cc(C(=O)NCc3ccccc3OC)c3ccccc3c2=O)c1	none (no result: PLK1 PBD inh)
Cc1cccc(-c2nn(-c3ccccc3)cc2CNCCO)c1	JMJD2A Tudor 10µM, HP1b binding inh inconclusive (no result: G9a block, BAZ2B inh, PLK1 PBD inh)
CC(=O)N1c2ccccc2C2(O)N=C(C)SC12 (stereo not drawn)	G9a block 1.4µM, VDR inhibitor inconclusive, JMJD2A Tudor 5.6µM, HP1b binding inh inconclusive, BAZ2B inh inconclusive, PLK1 PBD inh 5.3µM
CC(=O)c1ccc(OC(=O)CCc2ccccc2)cc1	none (no result: G9a block)
CCCc1cc(=O)oc2cc(C)cc(OCC(=O)NCc3ccncc3)c12	none
CCC1(c2ccccc2)SCC(c2ccccc2)=NC1=O (stereo not drawn)	none (no result: G9a block, BAZ2B inh)
FC(F)(F)c1cccc(NC(=S)N(CCCN2CCCC2)Cc2cccn2Cc2ccc(Cl)cc2)c1	G9a block 44.7µM, JMJD2A Tudor inconclusive
COc1ccc(O)c(CN2CCCC(N3CCN(c4ccccc4OC)CC3)C2)c1 (stereo not drawn)	none
c1ccc(-c2ccc3c(c2)c2c4n3CCN=C4CCC2)cc1	G9a block 20µM, JMJD2A Tudor 56.2µM, BAZ2B inh inconclusive, PLK1 PBD inh 29.9µM
Cc1ccc(C2/C(=C(\O)c3ccc4c(c3)OCCO4)C(=O)C(=O)N2CCCN(C)C)o1 (stereo not drawn)	G9a block 45µM (no result: VDR inhibitor, JMJD2A Tudor, HP1b binding inh, PLK1 PBD inh)
COc1cc(NS(=O)(=O)c2ccc(NC(=S)NC(=O)COc3ccccc3OC)cc2)nc(OC)n1	BAZ2B inh inconclusive
N=c1c2c(-c3ccccc3)c(-c3ccccc3)n(Cc3ccco3)c2ncn1Cc1ccco1	G9a block inconclusive, JMJD2A Tudor 50µM, HP1b binding inh inconclusive, BAZ2B inh 25µM
NNC(=O)CNS(=O)(=O)c1ccc([N+](=O)[O-])cc1	G9a block inconclusive, BAZ2B inh inconclusive
CCN(CC)c1ccc(CNc2nc3ccccc3n2CCN2CCCCC2)cc1	G9a block 25µM, JMJD2A Tudor 40µM, HP1b binding inh inconclusive, BAZ2B inh 14µM
COC(=O)CSc1nnc(-c2sc3ccccc3c2Cl)o1	G9a block 13µM
C#CCOCCOCCOCCNc1nc(N2CCN(C(=O)CCCCCCCCCCNC(=O)[C@H]([C@@H](C)CC)n3cc(CCCCCN)nn3)CC2)nc(N2CCN(C(=O)CCCCCCCCCCNC(=O)[C@H](CO)n3cc(CCCCCN)nn3)CC2)n1	JMJD2A Tudor inconclusive, BAZ2B inh inconclusive
Fc1ccc(/C=N/n2c(C3CCCCC3)n[nH]c2=S)cc1	G9a block 7.1µM, JMJD2A Tudor 56µM, HP1b binding inh inconclusive, PLK1 PBD inh inconclusive
Cc1c(NC(=O)c2ccco2)cccc1-c1nc2cccnc2s1	G9a block 14µM, JMJD2A Tudor inconclusive
CN(Cc1cccc(F)c1)C(=O)c1ccc(S(=O)(=O)N2CCOCC2)cc1	none
CC(Nc1nc(-c2ccc3c(c2)NC(=O)CO3)cs1)c1ccccc1 (stereo not drawn)	G9a block inconclusive, BAZ2B inh inconclusive, PLK1 PBD inh 17µM
CCNC(=O)NC(=O)CN(C)c1ccccc1	none
N#Cc1ccc(Oc2ncccn2)cc1	none (no result: G9a block, BAZ2B inh)
COc1ccc(N2CCN(C(C)C(=O)N(C)Cc3ccccc3)CC2)cc1 (stereo not drawn)	G9a block 50µM
CCc1ccc(OC(C)c2nnc(SCC(=O)Nc3ncccc3C)n2C)cc1 (stereo not drawn)	G9a block 11.2µM, JMJD2A Tudor inconclusive
COc1cc(SC)ccc1C(=O)N1CCC(Cc2ccccc2)CC1	G9a block 10µM, VDR inhibitor inconclusive (no result: JMJD2A Tudor, HP1b binding inh, BAZ2B inh, PLK1 PBD inh)
NCCNC(=O)c1ccc(Cl)cn1	none (no result: JMJD2A Tudor, HP1b binding inh, BAZ2B inh, PLK1 PBD inh)
O=C(CSc1cn(CC(=O)N2CCCCCC2)c2ccccc12)NCC1CCCO1 (stereo not drawn)	none
CCNC(=S)Nc1ccc2c(c1)c(=O)n(C)n2Cc1cccc(C(F)(F)F)c1	PLK1 PBD inh 26.7µM (no result: G9a block, VDR inhibitor, JMJD2A Tudor, HP1b binding inh, BAZ2B inh)
CC(C)(C)NC(=O)C(=O)NNC(=O)c1ccco1	BAZ2B inh 56µM
Cc1ccc(-c2n[nH]c(=S)n2/N=C/C=C\c2ccccc2[N+](=O)[O-])cc1	G9a block inconclusive, JMJD2A Tudor inconclusive, BAZ2B inh inconclusive
C[n+]1ccccc1/C=N/O	JMJD2A Tudor 35µM!
CCCCc1ccc(-c2nc(NC(=O)C3C4CCC(O4)C3C(=O)O)sc2C)cc1 (stereo not drawn)	G9a block 50µM, BAZ2B inh inconclusive (no result: VDR inhibitor, JMJD2A Tudor, HP1b binding inh, PLK1 PBD inh)
FC(F)(F)c1cccc(OCC2CNC(=S)O2)c1 (stereo not drawn)	none
O=C(NC(=S)Nc1nc(-c2ccc(Cl)cc2)cs1)c1cccs1	VDR inhibitor inconclusive, JMJD2A Tudor inconclusive, PLK1 PBD inh 11µM
COc1ccc(N=c2scc(-c3ccc(S(=O)(=O)N4CCOCC4)cc3)n2CCCO)cc1	G9a block 25µM, BAZ2B inh 50µM (no result: VDR inhibitor, JMJD2A Tudor, HP1b binding inh, PLK1 PBD inh)
CC(C)CCC(CC(C)O)c1n[nH]c(=S)n1-c1ccccc1 (stereo not drawn)	G9a block 6.3µM, JMJD2A Tudor 8.9µM
